From PubChem BioAssay (NCATS) come the findings set out here.

SMILES strings stand for the structures. “And” between values parts separate entries of the source, which are not always exact repeats. Equal entries are not always repeated. Inconclusive results are not listed. A number with no mark means an inactive call. The source made the active and inactive calls. The call rests on the fitted dose curve; in most records, active means well fitted curve in the direction sought with a large enough effect; inconclusive means small, poorly fitted or top-dose-only effect, or another doubt; inactive means no such curve, though single readings can be large; an effect the other way counts as inactive or inconclusive.

Assay [1] in a line: Viability qHTS for spleen associated tyrosine kinase inhibitor (SYKi) naive MV4-11 cells (AID 1963823). Further: nearly all actives have a fitted effect of over 40% in size. Further: potency means the concentration at half of the fitted maximal effect. The essentials:
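Seeding of 500 SYKi-naive MV4-11 cells per well onto pre-dispensed compounds preceded a 72 hr incubation at 37 C. Luminescent CellTiter-Glo signal, read after 10 min at room temperature, reflected viable cells.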
(Quantitative high-throughput screening tests each substance at several concentrations.)

A short description of assay [2]: Viability qHTS for spleen associated tyrosine kinase inhibitor (SYKi) drug resistant MV4-11 cells (AID 1963824). Further: nearly all actives have a fitted effect of over 35% in size. Further: potency means the concentration at half of the fitted maximal effect. The essentials:
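SYK inhibitor-resistant MV4-11 AML cells, 500 per well, added to predispensed compounds and incubated 72 hr at 37 C, 5% CO2. Viability measured by CellTiter-Glo luminescence after 10 min at room temperature.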

Assay [3] can be described thus: Cellular viability qHTS for adrenocortical cancer (ACC) cell line SW-13 (AID 1963989). Further: nearly all actives have a fitted effect of over 65% in size. Further: potency means the concentration at half of the fitted maximal effect.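 On activity (max response): cells grown in serum-free medium with ITS supplement; on the % scale 0 is the no-effect control and ±100 the full control effect.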 The following applies: SW-13 ACC cells viability, CellTiter-Glo, 48 h; activity (max response): stronger effect = lower value. The method, boiled down: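 Here, serum-free SW-13 cultures were dosed up to 46 uM. Following 48 h, ATP-dependent luminescence (CellTiter-Glo) reported viable cells, and logistic modeling produced IC50 values.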

Assay [4] can be described thus: Cellular viability qHTS for adrenocortical cancer (ACC) cell line NCI-H295R (AID 1963990). Further: nearly all actives have a fitted effect of over 60% in size. Further: potency means the concentration at half of the fitted maximal effect. The method, boiled down:
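Viability of NCI-H295R after 48 h of treatment (final up to 46 uM) measured through cellular ATP luminescence.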

A short description of assay [5]: Quantitative highthroughput screen to assess conditional lethalithy of NOMO1 cells grown in Human Plasma-Like Medium with dialyzed fetal bovine serum (HPLM+ds) (AID 1963878).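 Further: 100% = DMSO wells and 0% = empty wells on each plate; nearly all actives have a fitted effect of over 35% in size.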 The essentials: (§1)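 Each medium arm—HPLM with 10% dialyzed FBS, or RPMI1640 with 5 mM glucose and 10% untreated or dialyzed FBS—was screened against an 11-point, 3-fold compound titration for 48 h at 37 °C, with CellTiter-Glo luminescence as endpoint.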

A short description of assay [6]: Quantitative highthroughput screen to assess conditional lethalithy of P12 Ichikawa cells grown in Human Plasma-Like Medium with dialyzed fetal bovine serum (HPLM+ds) (AID 1963879). Further: series mostly up to about 46 µM; nearly all actives have a fitted effect of over 35% in size. The following applies: Potency: viability. The essentials: as §1
Assay [7] can be described thus: Quantitative highthroughput screen to assess conditional lethalithy of P12 Ichikawa cells grown in RPMI1640 with dialyzed fetal bovine serum (RPMI+ds) (AID 1963880).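 Further: 100% = DMSO wells and 0% = empty wells on each plate; nearly all actives have a fitted effect of over 35% in size.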 The following applies: Potency: P12-Ichikawa viability. The essentials: as §1
Assay [8] in a line: Quantitative highthroughput screen to assess conditional lethalithy of P12 Ichikawa cells grown in RPMI1640 with untreated serum (RPMI+s) (AID 1963881). The following applies: Potency: viability. The essentials: as §1

`C=CCN1CC[C@]23CCCC[C@H]2[C@H]1Cc1ccc(O)cc13`: the Potency result in assay [1], in assay [2] and in assay [4] was “inactive” throughout. For the same compound, in assay [3], the activity (max response) was -5.85%.
For the compound `CC(C)NCC(O)c1ccc(N)c(C#N)c1` (stereo not given), the Potency entry in assay [1], in assay [2] and in assay [4] was “inactive” throughout. Moreover, the activity (max response) in assay [3] is 6.97%.
For the compound `COc1ccc2c(c1OC)C(=O)O[C@H]2[C@@H]1c2cc3c(cc2CCN1C)OCO3`, the Potency entry in assay [1], in assay [2] and in assay [4] was “inactive” throughout. In addition, the activity (max response) in assay [3] was 8.92%.
`Clc1ccc(COC(Cn2ccnc2)c2ccc(Cl)cc2Cl)cc1` (stereo not given): the Potency in assay [1] was 8.33 µM (active); in assay [2] it was 8.33 µM (active); in assay [3], 25.1 µM (active); in assay [4], 22.4 µM (active).
With `COc1cc(N)c(Cl)cc1C(=O)NC1CN2CCC1CC2` (stereo not given), the Potency result in assay [1], in assay [2] and in assay [4] was “inactive” in each case. Moreover, the activity (max response) in assay [3] is -1.3%.
Take `O=C1OC(c2ccc(O)c(S(=O)(=O)O)c2)(c2ccc(O)c(S(=O)(=O)O)c2)c2c(Br)c(Br)c(Br)c(Br)c21`: the Potency entry in assay [1], in assay [2] and in assay [4] was “inactive” throughout. Moreover, the activity (max response) in assay [3] was 4.14%.
`CCC(OC(C)=O)C(CC(C)NC)(c1ccccc1)c1ccccc1` (stereo not given): the Potency in assay [1] is 43.7 µM (active); in assay [2], 31 µM (active); in assay [3] it was 28.2 µM (active); in assay [4], 15.8 µM (active).
Regarding `O=C(O)c1ccc2[nH]cc(CCCCN3CC=C(c4ccccc4)CC3)c2c1`, the Potency in assay [1] is 9.44 µM (active). Moreover, the Potency entry in assay [2] and in assay [4] was “inactive” each time. For the same compound, the activity (max response) in assay [3] was -1.83%.
Take `C/C=C(/C)C(=O)O[C@H]1C(C)=C2[C@H]([C@@H]1OC(=O)CCCCCCC)[C@@](C)(OC(C)=O)C[C@H](OC(=O)CCC)[C@@]1(O)[C@H]2OC(=O)[C@@]1(C)O`: the Potency is 25.9 nM (active) and 20.9 nM (active) in assay [1]; 18.4 nM (active) and 3.7 nM (active) in assay [2]; 0.0447 µM (active) in assay [3]; 1.78 µM (active) in assay [4].
Regarding `CO[C@H]1CCC(O[C@H]2C[C@H]([C@]3(C)CC[C@]4(C[C@H](O)[C@@H](C)[C@@H]([C@@H](C)/C=C(\C)C(=O)[C@H](C)C[C@H](C)C(=O)O)O4)O3)O[C@]3(O[C@@H]([C@H]4O[C@@](O)(CO)[C@H](C)C[C@@H]4C)C[C@@H]3C)[C@@H]2C)O[C@@H]1C` (stereo not given in full), the values for the Potency in assay [1], in assay [2] and in assay [4] were 0.166 µM (active), 0.209 µM (active) and 1.12 µM (active), respectively.
`CCC1(c2ccccc2)C(=O)N(COC)C(=O)N(COC)C1=O`: the Potency result in assay [1], in assay [2] and in assay [4] was “inactive” throughout. For the same compound, in assay [3], the activity (max response) is -1.61%.
Consider `COCC(=O)N(c1c(C)cccc1C)C(C)C(=O)OC` (stereo not given), for which the Potency result in assay [1], in assay [2] and in assay [4] was “inactive” throughout. Further, the activity (max response) in assay [3] was 0.998%.
Consider `C/C(=C\c1csc(C)n1)[C@@H]1C[C@@H]2O[C@]2(C)CCC[C@H](C)[C@H](O)[C@@H](C)C(=O)C(C)(C)[C@@H](O)CC(=O)O1`, for which the Potency was 0.0047 µM (active) in assay [1], 0.0047 µM (active) in assay [2] and 0.0282 µM (active) in assay [4].
`COC12C(COC(N)=O)C3=C(C(=O)C(C)=C(N)C3=O)N1CC1C2N1C` (stereo not given): the Potency in assay [1] is 0.59 µM (active); in assay [2] it was 0.833 µM (active); in assay [3], 25.1 µM (active); in assay [4] it was 15.8 µM (active).
For the compound `Cc1ccc(S(=O)(=O)N[C@@H](CCCCN)C(=O)CCl)cc1`, the Potency entry in assay [1], in assay [2] and in assay [4] was “inactive” in each case. Moreover, the activity (max response) in assay [3] was 15.2%.
Turning to `COc1ccc(Cc2nccc3cc(OC)c(OC)cc23)cc1OC`, the Potency in assay [1] is 6.68 µM (active) and 2.35 µM (active); in assay [2], 7.5 µM (active) and 2.95 µM (active). In addition, the Potency entry in assay [4] is “inactive”.
With `CCCCCCCCCC(=O)O[C@H]1CC[C@H]2[C@@H]3CCC4=CC(=O)CC[C@@H]4[C@H]3CC[C@]12C`, the Potency result in assay [1], in assay [2] and in assay [4] was “inactive” in each case. Further, in assay [3], the activity (max response) is 6.32%.
Regarding `O=C(O)COc1nc(Cl)c(Cl)cc1Cl`, the Potency result in assay [1] and in assay [4] was “inactive” throughout. The activity (max response) in assay [3] was 12.3%.
As to `Nc1ccc(Cl)cc1C(=O)c1ccccc1F`, in assay [1], the Potency entry is “inactive”. Further, the activity (max response) in assay [3] was -12.6%.
Regarding `NCCc1ccc(O)cc1`, the Potency entry in assay [1] is “inactive”. The activity (max response) in assay [3] was 4.68%.
For `CC[C@H]1C[C@H]2[C@@H]3CCC4=CC(=O)CC[C@@H]4[C@H]3CC[C@]2(C)[C@H]1O`, the Potency in assay [1] is 18.8 µM (active). For the same compound, in assay [3], the activity (max response) was -16.6%.
With `O=C(NC(=O)c1c(F)cccc1F)Nc1cc(Cl)c(OC(F)(F)C(F)C(F)(F)F)cc1Cl` (stereo not given), the Potency in assay [1] was 11.9 µM (active); in assay [2] it was 16.8 µM (active). Further, the Potency entry in assay [4] was “inactive”.
Consider `C[C@](O)(COc1ccc(C#N)cc1)C(=O)Nc1ccc(C#N)c(C(F)(F)F)c1`, for which the Potency was 18.6 µM (active) in assay [1] and 22.4 µM (active) in assay [3]. Besides, the Potency result in assay [5], in assay [6], in assay [7] and in assay [8] was “inactive” in each case.
Turning to `CN1C(=O)[C@@H](NC(=O)[C@H](CCC(F)(F)F)[C@H](CCC(F)(F)F)C(N)=O)N=C(c2ccccc2)c2ccccc21`, the Potency result in assay [1] was “inactive”. The activity (max response) in assay [3] was -2.32%.
